Screening data deposited in PubChem by National Center for Advancing Translational Sciences (NCATS).
A selection: hits, their analogues and other compounds. The true share with any hit is near 7.8%.
Marburg entry inh: blocks Marburg virus binding to or entry into cells; Marburg virus pseudotyped entry inhibition, cell reporter; Potency, µM (top dose mostly 37.8 µM), for inactives: at the highest dose activity change, negative = inhibition, usual class: inhibitors; actives 1.8% (n = 300,000); AID 540276; calls by dose curve; tested in HEK293 cells; also: potency is read from the fitted curve at half-maximal effect
HCV inh: inhibitors of hepatitis C virus infection | Huh7.5.1 HCVcc-Cre infection, luciferase reporter, 44 h | Potency, µM (highest dose often 41.8 µM), for the others: top-dose activity change, negative = inhibition, hits mostly inhibitors | actives 3.4% (n = 340,000); active = well fitted inhibition curve with a large enough effect; inconclusive = small, poorly fitted or top-dose-only effect, or another doubt; inactive = no such curve, though single readings can be large or run the other way; also: potency is read from the fitted curve at half-maximal effect
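1,000 cells/well; 4 h culture; + compound; + HCVcc-Cre (~0.5 moi); 44 h; luciferase substrate, RT 15 min; read 15 sec.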
VACV Venus inh: vaccinia inhibition (Venus reporter). Potency, µM (titrated, usually from 36.5 µM), without a hit: at the top dose activity change, negative = inhibition, actives largely listed as inhibitors. AID 720580. Vaccinia virus Venus reporter expression, fluorescence. actives 0.46% (n = 330,000); calls by dose curve; tested in A549 cells; also: potency is read from the fitted curve at half-maximal effect; nearly all actives have a fitted effect of over 30% in size
HCMV inh: human cytomegalovirus inhibition; HFF cells, HCMV-luciferase reporter, 72 h; stronger effect = lower value; activity change, negative = inhibition, % at 57.5 µM; actives 4.5% (n = 410,000); AID 1259415; in the data active = activity change below about -60%; inconclusive = no clear call, values can overlap the other calls; inactive = above about -39%
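Screen run at 2 compound doses on HFFs infected with reporter HCMV, MOI 1 PFU/cell. Luciferase activity from cell lysates at 72 h post infection gave inhibition relative to buffer-only and Salinomycin wells.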
VACV mCherry inh: vaccinia inhibition (mCherry reporter); actives 0.63% (n = 310,000); Potency, µM (titrated, usually from 36.5 µM), for the others: at the top dose activity change, negative = inhibition, usual class: inhibitors; Vaccinia virus mCherry reporter infection, fluorescence; AID 720579; calls by dose curve; tested in A549 cells; also: potency is read from the fitted curve at half-maximal effect; nearly all actives have a fitted effect of over 35% in size
LASV entry inh: inhibitors of Lassa virus binding or cell entry. Lassa virus pseudotype entry inhibition, cell reporter. Potency, µM (doses to about 37.9 µM), for inactives: top-dose activity change, negative = inhibition, most hits filed as inhibitors. actives 1.2% (n = 300,000); calls by dose curve; tested in HEK293 cells; also: potency is read from the fitted curve at half-maximal effect; nearly all actives have a fitted effect of over 50% in size
An asterisk follows results filed as active; i = inactive; ? = inconclusive; . = no result shown; [ ] = remark or other dose. % is scaled to controls: 0 for no effect and ±100 for the full control effect.

SMILES	Marburg entry inh	HCV inh	VACV Venus inh	HCMV inh	VACV mCherry inh	LASV entry inh
C=CCN1c2ccccc2[C@]23CCC(=O)N(CC(=O)OC)C2=NC(C(=O)OC)=C(C(=O)OC)[C@H]13	18%[14.2 µM]	.	.	.	.	.
Cc1ccccc1NC(=O)c1cn(-c2ccccc2)nc1-c1ccccc1	2%[46.1 µM]	?	-1%	?	-14%	-7%[46.1 µM]
COc1ccc(CCNC(=O)CCCCCNc2nc(=S)[nH]c3ccccc23)cc1OC	?	11µM*	-22%	10	?	?
CCOc1ccc(CNC(=O)COc2cc(=O)n(C)c3ccccc23)cc1	?	.	5%	4	5%	-16%[46.1 µM]
COc1ccc(CNC(=O)C2=CC(c3ccc(OC)c(OC)c3)=NS(=O)(=O)N2C)cc1	?	-21%	4%	-19	9%	-6%[46.1 µM]
O=C(Nc1nc2ccccc2[nH]1)c1ccccc1F	0.32µM*	-18%	-20%	-79*	14%	0.28µM*
CCCCN(C)CCNC(=O)Cn1ncc2c3ccccc3n(CCC)c2c1=O	.	.	-15%	-30	-9%	5%[46.1 µM]
CC(/C=C/c1ccco1)=N\NC(=O)CNc1cccc(C)c1	.	20%	.	-61*	.	.
O=[N+]([O-])c1ccc(S(=O)(=O)N2CCn3cccc3C2c2ccccc2F)cc1 (stereo not given)	.	.	?	-2	11µM*	-7%[46.1 µM]
N/C(=N\OC(=O)c1ccc2ccccc2c1)c1ccncc1	.	?	.	33	.	.
CCCCNC(=O)c1nc2cc(C)c(C)cc2nc1-c1cccc(Br)c1	.	.	.	-94*	.	.
Cc1cc(C(F)(F)F)nc(SCC(=O)NC2CC3CCC2C3)n1 (stereo not given)	2%	0%	-17%	-68*	i	19%
C=CCn1c(C)cc(C(=O)COC(=O)c2ccc(N)c([N+](=O)[O-])c2)c1C	?	?	?	22	-27%	?
COc1cccc(CNC(=O)c2c(OC)cc(=O)n3c2CCN(C(=O)C2CC24CCCC4)CC3)c1 (stereo not given)	.	.	4%	.	-10%	.
CCN(Cc1cc(=O)oc2cc(C)ccc12)c1ccccc1	.	22µM*	.	4	.	.
O=C(CSc1ccc(F)cc1)Nc1ccc(Br)cc1	.	-11%	-30%	16	-7%	.
CCN(CC)CCCN(C(=O)c1ccccc1C)c1nc(-c2ccc(OC)cc2)cs1	.	-30%	.	59	.	.
O=C(c1cccc(S(=O)(=O)N2CCN(c3ccccc3)CC2)c1)N1CCCC(C(F)(F)F)C1 (stereo not given)	?	?	-19%	-91*	-28%	?
COc1cccc(OC)c1OCC(C)CNCC1CCCO1 (stereo not given)	-13%	1µM*	?	62	?	6%
CC(Cc1cccs1)NC(=S)Nc1ccc(Cl)cc1 (stereo not given)	?	?	-19%	-92*	-19%	-4%
CCCCc1nc2cc(C(=O)NCc3nccn3CC)ccc2o1	.	-20%	.	-19	.	.
Cc1c(C(=O)Nc2ccc3c(c2)OCCO3)sc2nc(-c3ccccc3)cn12	?	2.5µM*	-28%	-84*	?	?
CC(=O)c1ccc(OCC(=O)Nc2ccccc2N2CCCC2)cc1	-35%[46.1 µM]	-12%	-8%	-83*	-16%	-16%[46.1 µM]
CCC[C@H]1[C@@H](NC(=O)Nc2ccc(OC)cc2)CC[C@@]23CCCN2C(=O)CCC[C@@H]13	.	.	.	-2	.	.
Cc1ccc(C(=O)NCc2ccncc2)cc1S(=O)(=O)Nc1cccc(C)c1C	.	?	.	17	.	.
SMILES	Marburg entry inh	HCV inh	VACV Venus inh	HCMV inh	VACV mCherry inh	LASV entry inh
CC(=O)c1c(CSc2ccccc2)oc2ccc(O)c(CN(C)C)c12	?	?	-15%	-69*	-22%	?
CC(Oc1ccc2c(-c3ccccc3)cc(=O)oc2c1)C(=O)NC(Cc1c[nH]c2ccc(O)cc12)C(=O)O (stereo not given)	.	1%	-8%	-77*	4%	.
S=C(NCCc1ccc(Cl)cc1)NC1CCCC1	.	?	.	-69*	.	.
Cc1nc(Nc2ccc(Cl)cc2Cl)sc1C(=O)Nc1ccccc1	?	10µM*	4%	-14	i	-15%
COc1ccc(N=c2nc(-c3ccccc3)n(-c3ccc(C)cc3)s2)cc1	.	.	?	.	11µM*	.
Cc1ccc2c(c1)ncc[n+]2CC(=O)c1ccc(Cl)cc1Cl	.	.	-27%	.	43%	.
COc1ccc(NS(=O)(=O)c2ccc(C)c(C(=O)N3CCN(Cc4cc(OC)ccc4OC)CC3)c2)cc1	?	?	-5%	-32	-21%	?
COC(=O)c1cccc(NC(=O)N(C)CCc2c(C)nn(C)c2C)c1	.	.	2%	20	-9%	-11%[46.1 µM]
COc1ccc(CCNC(=O)c2cc3c(=O)n4cccc(C)c4nc3n(CCCN3CCOCC3)c2=N)cc1	.	?	.	-95*	.	.
Cc1ccccc1CN1CCC(CNc2ncnc3onc(-c4ccc(Cl)cc4)c23)CC1	.	.	2%	3	-8%	0%[46.1 µM]
Cc1cc(NC(=O)Cc2ccccc2)c2ccccc2n1	.	?	.	-86*	.	.
Cc1ccc(C(=O)NC(=S)NNC(=O)c2ccccc2)cc1	.	-2%	.	7	.	.
CC(C)N(Cc1nccn1C)C(=O)c1cc(COc2ccc3ncccc3c2)on1	-22%[46.1 µM]	?	-13%	-71*	?	?
O=C(NCC1CCC2(CCN(Cc3cnn(-c4ccc(F)cc4)c3)CC2)O1)c1ccccc1 (stereo not given)	.	.	-13%	.	i	.
O=C(Cc1c[nH]c2ccccc12)N1CCC(n2c(C3CCCO3)nc3cc(C(F)(F)F)ccc32)CC1 (stereo not given)	.	.	-12%	.	-14%	.
CCOc1ccc(N(CC(=O)Nc2ccc(C)cc2)S(=O)(=O)c2c(C)noc2C)cc1	-5%	-24%	-10%	-34	i	.
CC(C)c1ccc(/C=C(\C#N)c2nc(-c3ccc(O)cc3)cs2)cc1	.	.	?	-87*	-23%	5%[46.1 µM]
CCCN(CCC)S(=O)(=O)c1ccc(C(=O)Nc2cccc(-c3nc4ccccc4[nH]3)c2)cc1	.	.	-21%	-88*	-18%	?
CC(C)Oc1ccc(C(=O)NC2CCN(Cc3ccccc3)CC2)cc1	?	?	-18%	?	-9%	-2%[46.1 µM]
COc1ccc(C2NC(=S)NC(C)=C2C(=O)Nc2ccccn2)cc1 (stereo not given)	.	0%	.	74	.	.
Cc1cc(=O)n(CC(=O)N2CCN(c3ccccc3F)CC2)c2c1c(C)nn2C	.	.	-2%[7.34 µM]	-60*	-6%[7.34 µM]	-24%[46.1 µM]
Cc1cc(C)cc(CN2CCOc3ccc(CN4CCC(O)(c5cccnc5)CC4)cc3C2)c1	.	.	-9%	.	-2%	.
Cc1cc2c(cc1C)N(C(=O)CCl)CCN2C(=O)CCl	?	4µM*	-6%	10	-20%	?
Cc1cc(N2CCCCC2)nc2ccc(NC(=O)CCC(=O)N3CCN(c4cccc(Cl)c4)CC3)cc12	?	.	?	-12	?	-9%[46.1 µM]
COC(/C(=N/O)c1ccc(Cl)cc1)c1ccccc1 (stereo not given)	?	-13%	?	-94*	?	?
CCOc1ccc(CCNC(=O)c2ccc3ccccc3n2)cc1OCC	.	11µM*	.	92	.	.
